Test results taken from the supplement of paper PMC8387472.

How the values were obtained:
Settings in all cases: mESC; 2uM; 72 h treatment, harvest day 5
Rifapentine = compound: CO[C@H]1/C=C/O[C@@]2(C)Oc3c(C)c(O)c4c(O)c(c(/C=N/N5CCN(C6CCCC6)CC5)c(O)c4c3C2=O)NC(=O)/C(C)=C\C=C\[C@H](C)[C@H](O)[C@@H](C)[C@@H](O)[C@@H](C)[C@H](OC(C)=O)[C@@H]1C [Rifapentine]; assay: fraction of microhomology deletions among edited reads; higher = more MH deletions
[1] = compound: COc1ccccc1-c1cc(Nc2cccc(CS(N)(=O)=O)c2)ncn1; assay: as above
[2] = compound: C[C@@H]1CN(CC(=O)Nc2ccc3c(c2)Cc2cccc(-c4cc(=O)cc(N5CCOCC5)o4)c2S3)C[C@H](C)O1; assay: as above
[3] = compound: Cc1cc(C)nc(SCC(=O)Nc2ncc(Cc3cccc4ccccc34)s2)n1; assay: as above
[4] = compound: Cc1cccc(CC(=O)N2CCc3c2ccc(-c2cn(C)c4ncnc(N)c24)c3F)n1; assay: as above
[5] = compound: NC(=O)c1ccc2nc(-c3ccc(Oc4ccc(Cl)cc4)cc3)[nH]c2c1 [Chk 2 inhibitor II (BML-277)]; assay: as above
Tucidinostat (Chidamide) = compound: Nc1cc(F)ccc1NC(=O)c1ccc(CNC(=O)/C=C/c2cccnc2)cc1 [Tucidinostat (Chidamide)]; assay: as above
Pemetrexed = compound: Nc1nc2[nH]cc(CCc3ccc(C(=O)N[C@@H](CCC(=O)O)C(=O)O)cc3)c2c(=O)[nH]1 [Pemetrexed]; assay: as above
[6] = compound: Nc1ncnc2c1c(-c1cnc3[nH]ccc3c1)nn2C1CCCC1; assay: as above
[7] = compound: O=C(c1cccc(Cl)c1F)N1CCN(Cc2cccc(Nc3nccs3)n2)CC1; assay: as above
Kenpaullone = compound: O=C1Cc2c([nH]c3ccc(Br)cc23)-c2ccccc2N1 [Kenpaullone]; assay: as above
Genistein = compound: O=c1c(-c2ccc(O)cc2)coc2cc(O)cc(O)c12 [Genistein]; assay: as above
[8] = compound: O=c1cc(N2CCOCC2)oc2c(-c3ccc4c(c3)OCCO4)csc12; assay: as above
Mercaptopurine (6-MP) = compound: S=c1[nH]cnc2nc[nH]c12 [Mercaptopurine (6-MP)]; assay: as above
[9] = compound: S=c1nc[nH]c2nc[nH]c12 [6-Mercaptopurine (6-MP) Monohydrate]; assay: as above
[10] = compound: CC(=O)O/N=C1\C(=O)N(Cc2cc(Cl)ccc2Cl)c2ccc(Cl)cc21; assay: fraction of 1-bp insertions among edited reads; higher = more 1-bp insertion outcomes
[11] = compound: CC(C)(C#N)c1ccc(N2C(=O)OCc3cnc4ccc(-c5cnc6ccccc6c5)cc4c32)cc1; assay: as above
[12] = compound: CCCCOc1c(C(=O)c2c(F)cc(C)cc2F)c[nH]c2nncc1-2; assay: as above
[13] = compound: CCN1CCN(CC(=O)Nc2ccc(-c3cccc4c(=O)cc(N5CCOCC5)oc34)c3sc4ccccc4c23)CC1; assay: as above
[14] = compound: CCc1c2c(nc3ccc(OC(=O)N4CCC(N5CCCCC5)CC4)cc13)-c1cc3c(c(=O)n1C2)COC(=O)[C@]3(O)CC [Irinotecan HCl Trihydrate]; assay: as above

Target | fraction of microhomology deletions among edited reads (Rifapentine) | fraction of microhomology deletions among edited reads [1] | fraction of microhomology deletions among edited reads [2] | fraction of microhomology deletions among edited reads [3] | fraction of microhomology deletions among edited reads [4] | fraction of microhomology deletions among edited reads [5] | fraction of microhomology deletions among edited reads (Tucidinostat (Chidamide)) | fraction of microhomology deletions among edited reads (Pemetrexed) | fraction of microhomology deletions among edited reads [6] | fraction of microhomology deletions among edited reads [7] | fraction of microhomology deletions among edited reads (Kenpaullone) | fraction of microhomology deletions among edited reads (Genistein) | fraction of microhomology deletions among edited reads [8] | fraction of microhomology deletions among edited reads (Mercaptopurine (6-MP)) | fraction of microhomology deletions among edited reads [9] | fraction of 1-bp insertions among edited reads [10] | fraction of 1-bp insertions among edited reads [11] | fraction of 1-bp insertions among edited reads [12] | fraction of 1-bp insertions among edited reads [13] | fraction of 1-bp insertions among edited reads [14]
29.0 (DMSO control at this site: 1-bp insertion 0.084, MH deletion 0.745, edited 0.133) TTGATGAACTTCCTCTTCTTCTCATGTCTCCGGTCTCCGGTAGGCCACGTGCATGGCCACT | 0.751 | 0.667 | 0.482 | 0.692 | 0.702 | 0.741 | 0.686 | 0.691 | 0.696 | 0.662 | 0.631 | 0.718 | 0.735 | 0.669 | 0.633 | 0.0853 | 0.0763 | 0.0825 | 0.0366 | 0.0846
46.0 TTAAGAGCAATGTTCACGCAACTTGAAATTATATCTGTGGTCTTCAAATTGTCTTTTGTCA | 0.417 |  |  |  |  |  | 0.327 | 0.431 | 0.497 |  |  | 0.375 |  |  | 0.33 |  | 0.09 | 0.208 |  | 
5.0 (DMSO control at this site: 1-bp insertion 0.214, MH deletion 0.567, edited 0.105) CGCTGACCCGAGACCTACGCGAACCGAAATCGGCGACCGGTGCGCAAGCAGGGCTGGCGTC | 0.578 | 0.519 | 0.353 | 0.571 | 0.568 | 0.58 | 0.526 | 0.565 | 0.512 | 0.537 | 0.523 | 0.604 | 0.61 | 0.507 | 0.498 | 0.204 | 0.198 | 0.226 | 0.0634 | 0.239
34.0 (DMSO control at this site: 1-bp insertion 0.184, MH deletion 0.385, edited 0.103) ATTATAGGACCCTGAGGGAGCAGAGATGTGGGAATGGGGGCCGAGCCAATTGTGATGTAAG | 0.567 | 0.502 | 0.342 | 0.517 | 0.483 | 0.486 | 0.409 | 0.413 | 0.39 | 0.39 | 0.473 | 0.534 | 0.476 | 0.424 |  | 0.157 | 0.154 | 0.172 | 0.0647 | 0.184
32.0 (DMSO control at this site: 1-bp insertion 0.03, MH deletion 0.85, edited 0.898) AGAAGTCCAGGATCAGGGGGACTGGGGTCGGGAGGGTGGGGCAGGAAGGAAGCCAGAATCA | 0.91 | 0.93 | 0.896 | 0.908 | 0.897 | 0.918 | 0.904 | 0.928 | 0.886 | 0.926 | 0.904 | 0.88 | 0.92 | 0.903 | 0.897 | 0.00904 | 0.0156 | 0.0115 | 0.00897 | 0.00964
27.0 CCAGAATTAGAACATATCATCTGGACCCTTTTCCATCTGGACCCTTTTCCAGCACACCCTG | 0.214 | 0.156 |  | 0.104 |  |  | 0.174 |  | 0.105 |  | 0.0808 | 0.0896 | 0.137 | 0.197 | 0.147 | 0.107 | 0.141 | 0.138 |  | 0.178
22.0 (DMSO control at this site: 1-bp insertion 0.573, MH deletion 0.229, edited 0.045) CTGATGGTTGAAGGATTTAGCCGGGGTCCTAGACGCCGGGGTCCTAGACGAAAGGGCCACG | 0.142 | 0.163 | 0.0591 | 0.188 | 0.0873 | 0.201 | 0.209 | 0.267 |  | 0.0524 | 0.116 | 0.139 | 0.146 | 0.107 | 0.155 | 0.62 | 0.564 | 0.613 | 0.302 | 0.604
42.0 (DMSO control at this site: 1-bp insertion 0.145, MH deletion 0.655, edited 0.132) GGGCTAAACCTATGAGCACAGTAGAACTAAGGGTGGGTGGTGTAGCTAAAGAACTTGACCA | 0.683 | 0.653 | 0.384 | 0.667 | 0.682 | 0.634 | 0.607 | 0.634 | 0.571 | 0.62 | 0.557 | 0.662 | 0.691 | 0.589 | 0.567 | 0.116 | 0.148 | 0.144 | 0.0719 | 0.125
1.0 (DMSO control at this site: 1-bp insertion 0.521, MH deletion 0.323, edited 0.141) GTGTCACAGTGCACGAGTGACGGGATAATGTGCTGACAGGTAATTGATAGGCTTCCAACTT | 0.256 | 0.224 | 0.0962 | 0.248 | 0.227 | 0.243 | 0.215 | 0.342 | 0.163 | 0.209 | 0.197 | 0.286 | 0.276 | 0.227 | 0.218 | 0.514 | 0.557 | 0.595 | 0.243 | 0.586
33.0 (DMSO control at this site: 1-bp insertion 0.008, MH deletion 0.771, edited 0.112) CATTAAGAGCAGCTGCCGGCCCCCAAGTGGACAGAGCTGGCCCTGCTGATTCAACAGTGCA | 0.724 | 0.681 | 0.583 | 0.722 | 0.732 | 0.712 | 0.706 | 0.682 | 0.708 | 0.688 | 0.726 | 0.732 | 0.737 | 0.699 | 0.692 | 0.0218 | 0.021 | 0.0356 | 0.018 | 0.0322
20.0 (DMSO control at this site: 1-bp insertion 0.349, MH deletion 0.138, edited 0.084) TACAGGTGTAGACTGGTTACGTGGCTGCGGAATTGACTGGTTACGTGGCTGCGGAATTTTG | 0.246 | 0.159 | 0.0478 | 0.203 | 0.191 | 0.203 | 0.215 | 0.263 | 0.133 | 0.125 | 0.181 | 0.197 | 0.176 | 0.2 | 0.243 | 0.29 | 0.248 | 0.373 | 0.0738 | 0.285
19.0 (DMSO control at this site: 1-bp insertion 0.121, MH deletion 0.101, edited 0.057) TCTGCAGGGGTCGGAACCCGGGGGCTAGGGCTATCCCGGGGGCTAGGGCTATTAGCGAACC | 0.243 | 0.149 | 0.0547 | 0.209 | 0.212 | 0.207 | 0.188 | 0.187 | 0.202 | 0.177 | 0.221 | 0.186 | 0.125 | 0.238 | 0.163 | 0.111 | 0.0907 | 0.0994 | 0.0438 | 0.0969
28.0 (DMSO control at this site: 1-bp insertion 0.035, MH deletion 0.77, edited 0.142) TGGTTCTTCCTTTGTAGAGAGTGTTCATCTGGGAATCTGGGACTTGGATGAGACAATCATT | 0.794 | 0.755 | 0.768 | 0.777 | 0.747 | 0.768 | 0.739 | 0.737 | 0.748 | 0.76 | 0.736 | 0.784 | 0.818 | 0.718 | 0.693 | 0.0335 | 0.0355 | 0.0391 | 0.0168 | 0.0322
0.0 (DMSO control at this site: 1-bp insertion 0.463, MH deletion 0.339, edited 0.14) AGGATTACCGAGACCTACGCGAACCGAAATCGCTGTCCGGTGCGCAAGCAGGGCTGGCGTC | 0.37 | 0.294 | 0.108 | 0.304 | 0.291 | 0.331 | 0.275 | 0.346 | 0.23 | 0.201 | 0.22 | 0.34 | 0.384 | 0.288 | 0.282 | 0.437 | 0.497 | 0.504 | 0.175 | 0.456
21.0 CGATTGAGAGTCAAACGGGCCAGAAAACTCCGGGAACGGGCCAGAAAACTCCGGGGCATGG | 0.216 | 0.183 | 0.0533 | 0.176 |  | 0.226 | 0.127 | 0.186 | 0.144 |  | 0.17 | 0.202 | 0.158 | 0.16 | 0.165 | 0.0304 | 0.021 | 0.0327 | 0.0195 | 0.0253
7.0 (DMSO control at this site: 1-bp insertion 0.128, MH deletion 0.374, edited 0.098) TACTCAACCGAGACCTACGCGAACCGAAATCGTATGCCGGTGCGCAAGCAGGGCTGGCGTC | 0.414 | 0.393 | 0.324 | 0.45 | 0.441 | 0.38 | 0.427 | 0.536 | 0.425 | 0.394 | 0.436 | 0.476 | 0.43 | 0.401 | 0.367 | 0.105 | 0.131 | 0.164 | 0.113 | 0.105
4.0 (DMSO control at this site: 1-bp insertion 0.146, MH deletion 0.523, edited 0.125) ACGCCTTAGTGCACGAGTGACGGGATAATGTGGTCTCAGGTAATTGATAGGCTTCCAACTT | 0.592 | 0.535 | 0.319 | 0.545 | 0.492 | 0.575 | 0.482 | 0.504 | 0.501 | 0.475 | 0.475 | 0.553 | 0.586 | 0.478 | 0.463 | 0.121 | 0.127 | 0.152 | 0.0339 | 0.116
18.0 (DMSO control at this site: 1-bp insertion 0.114, MH deletion 0.789, edited 0.094) GCGCAAGTGCATAAGTTTTTCTTAAGGCGTGCCTTTAAGGCGTGCCTTTGTCGGTCCTGGA | 0.805 | 0.779 | 0.683 | 0.791 | 0.755 | 0.812 | 0.797 | 0.78 | 0.768 | 0.777 | 0.759 | 0.797 | 0.833 | 0.734 | 0.733 | 0.0913 | 0.0901 | 0.103 | 0.0252 | 0.109
